Screening results as filed in PubChem.
A selection: hits, their analogues and other compounds. The true share with any hit is near 6.1%.
TGFb inhibitor: qHTS for Inhibitors of TGF-b. HepG2 CAGA-GFP TGF-b/SMAD3 reporter, GFP fluorescence, 18 h; TGF-beta stimulated, 500 pg/mL final. Potency, µM (top dose mostly 46.1 µM), inactives show at the top dose activity, negative = inhibition, usual class: inhibitors. 410,000 tested, 1.2% active. AID 588855, 2011; further: on the % scale 0 is the no-effect control and ±100 the full control effect; nearly all actives have a fitted effect of over 65% in size
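HEPG2 CAGA-GFP cells (1000/well, DMEM with 1% FBS) were pre-incubated 2 h at 37 degrees C, given compound by pin tool, then stimulated with TGF-beta at 500 pg/mL final for 18 h before per-cell GFP fluorescence imaging.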
ATXN viability: Viability Counterscreen for Primary qHTS for Inhibitors of ATXN expression; S2 cells (HEK-293 line with an ATXN2-luciferase reporter) viability, CellTiter-Fluor protease fluorescence, 24 h; Potency, µM (series often up to 56.7 µM), usual class: cytotoxic; 400,000 tested, 0.49% active; AID 651635, 2014; further: nearly all actives have a fitted effect of over 40% in size
Gal4-VP16 FLuc: VP16 counterscreen qHTS for inhibitors of ROR gamma transcriptional activity; Drosophila S2 Gal4-VP16 UAS-luciferase, luminescence, 20 h; Potency, µM (doses to about 53.6 µM), for inactives: at the top dose activity, negative = inhibition, most hits filed as inhibitors; 310,000 tested, 3.5% active;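 further: Gal4-VP16 expression switched on by copper sulfate through the metallothionein promoter; on the % scale 0 is the no-effect control and ±100 the full control effect; nearly all actives have a fitted effect of over 50% in size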
RORg inh: qHTS for inhibitors of ROR gamma transcriptional activity. AID 2551, 2010. 310,000 tested, 5.4% active. Nuclear receptor ROR-gamma (Mus musculus), P51450. Drosophila S2 Gal4-RORgamma UAS-luciferase reporter, 20 h. Potency, µM (series often up to 53.6 µM), for the others: top-dose activity change, negative = inhibition, usual class: inhibitors; further: on the % scale 0 is the no-effect control and ±100 the full control effect; nearly all actives have a fitted effect of over 60% in size
Target sequence (P51450 whole entry, looked up, the tested form may be a part): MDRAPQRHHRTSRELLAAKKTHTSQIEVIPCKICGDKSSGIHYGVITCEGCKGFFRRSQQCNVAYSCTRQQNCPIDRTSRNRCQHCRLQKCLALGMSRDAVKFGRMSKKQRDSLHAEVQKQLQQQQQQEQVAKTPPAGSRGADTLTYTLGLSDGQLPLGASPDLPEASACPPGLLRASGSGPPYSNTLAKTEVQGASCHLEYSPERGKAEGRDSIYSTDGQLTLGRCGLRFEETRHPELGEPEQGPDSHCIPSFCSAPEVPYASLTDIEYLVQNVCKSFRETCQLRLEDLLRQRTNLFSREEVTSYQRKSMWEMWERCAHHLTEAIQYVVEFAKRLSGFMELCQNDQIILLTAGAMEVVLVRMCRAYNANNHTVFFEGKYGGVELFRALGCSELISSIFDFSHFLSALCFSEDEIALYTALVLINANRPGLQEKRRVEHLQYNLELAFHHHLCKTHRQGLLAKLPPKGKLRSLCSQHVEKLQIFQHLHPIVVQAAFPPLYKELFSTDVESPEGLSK
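Using a luciferase readout, inhibitors were identified by reduced reporter activity in Drosophila cells coexpressing a copper-inducible Gal4–ROR gamma fusion and UAS-driven Photinus luciferase, incubated 20 hr after 700 uM copper sulfate.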
ATXN2 expr inh: Primary qHTS for Inhibitors of ATXN expression; HEK-293 ATXN2-luciferase reporter, luminescence, 24 h; 360,000 tested, 0.72% active; Potency, µM (highest dose often 57 µM), for inactives: at the highest dose activity change, negative = inhibition, actives largely listed as inhibitors; further: on the % scale 0 is the no-effect control and ±100 the full control effect; nearly all actives have a fitted effect of over 55% in size
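ATXN2-luciferase reporter cells (luciferase flanked by upstream and downstream ATXN2 gene portions) were treated 24 h at 37 °C with compounds at up to 57 uM. SteadyGlo luminescence gave expression; GF-AFC fluorescence gave viability.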
HepG2 tox-1: qHTS for Inhibitors of TGF-b: Cytotox Counterscreen | HepG2 CAGA-GFP viability, ATP luminescence, 18 h | Potency, µM (doses to about 46.1 µM), for the others: at the top dose activity change, negative = cytotoxicity, usual class: cytotoxic | 410,000 tested, 0.76% active | AID 588856, 2011
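HepG2 CAGA-GFP cells (1000/well, DMEM with 1% FBS) received compound, then TGF-beta at 500 pg/mL final, and were incubated 18 hours at 37 degrees C. Viability was read by CellTiter-Glo luminescence. Media-only wells were set as complete cell-killing and DMSO as no toxicity.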
TGFb CAGA inh: qHTS for Inhibitors of TGF-b: Confirmation of Cherry Picks; 1,600 tested, 63% active; AID 720534, 2013; HepG2 CAGA-GFP TGF-b reporter, GFP fluorescence, 18 h; cells stimulated with TGF-beta, 500 pg/mL; Potency, µM (highest dose often 46.1 µM), without a hit: at the top dose activity, negative = inhibition, most hits filed as inhibitors; shares compounds with TGFb inhibitor; further: on the % scale 0 is the no-effect control and ±100 the full control effect; nearly all actives have a fitted effect of over 65% in size
HepG2 tox-2: qHTS for Inhibitors of TGF-b: Cytotox Counterscreen for Cherry Picks; shares compounds with TGFb inhibitor; HepG2 CAGA-GFP viability, ATP luminescence, 18 h; cells stimulated with TGF-beta, 500 pg/mL; Potency, µM (doses to about 46.1 µM), inactives show top-dose activity, negative = cytotoxicity, hits mostly inhibitors; 1,600 tested, 27% active; further: on the % scale 0 is the no-effect control and ±100 the full control effect; nearly all actives have a fitted effect of over 70% in size
CCL64 TGFb inh: qHTS for Inhibitors of TGF-b: CCL64 Cells Orthogonal Assay for Cherry Picks. shares compounds with TGFb inhibitor. CCL64 CAGA-GFP reporter, TGF-b stimulated, GFP fluorescence, 18 h. Potency, µM (titrated, usually from 46.1 µM), for inactives: top-dose activity, negative = inhibition, most hits filed as inhibitors. 1,600 tested, 41% active. AID 720536, 2013; further: nearly all actives have a fitted effect of over 65% in size
TGFb COP inh: qHTS for Inhibitors of TGF-b: Hit Validation in HepG2 Cells using COP promoter. shares compounds with TGFb inhibitor. HepG2 COP-GFP TGF-b reporter, GFP fluorescence, 18 h; cells stimulated by added recombinant TGF-beta. Potency, µM (titrated, usually from 46.1 µM), for inactives: at the highest dose activity, negative = inhibition, usual class: inhibitors. 1,600 tested, 3% active; further: nearly all actives have a fitted effect of over 70% in size
Starred values were filed as active, the others as inactive; i = inactive; ? = inconclusive; / = no result given; ! = repeats disagree; [ ] = remark or other dose. The call rests on the fitted dose curve; in most records, active means well fitted curve in the direction sought with a large enough effect; inconclusive means small, poorly fitted or top-dose-only effect, or another doubt; inactive means no such curve, though single readings can be large; an effect the other way counts as inactive or inconclusive. Potency means the concentration at half of the fitted maximal effect.

SMILES	TGFb inhibitor	ATXN viability	Gal4-VP16 FLuc	RORg inh	ATXN2 expr inh	HepG2 tox-1	TGFb CAGA inh	HepG2 tox-2	CCL64 TGFb inh	TGFb COP inh
Nc1nc(Nc2ccccc2)sc1C(=O)c1ccccc1	5.6µM*	i	?	-33%	11%	-36%	3.7µM*	3.7µM*	21µM*	21%
CN(C)c1cccc(/C=C(\C#N)c2ccccc2)c1	13µM*	i	-21%	-33%	/	-30%	?	-25%	?	-6%
FC(F)Oc1ccc(NC(=S)NC23CC4CC(CC(C4)C2)C3)cc1	13µM*	i	7.1µM*	0.79µM*	-4%	-24%	?	?	?	38%
Nc1ccc(-n2c(N)c(C(=O)NCc3ccc4c(c3)OCO4)c3nc4ccccc4nc32)cc1	-23%	i	/	/	?	-14%	/	/	/	/
COc1cccc(CNc2nc3cc(-c4ccc(C)cc4)sc3c(=O)n2C)c1OC	10µM*	i	/	/	-2%	-1%	2.6µM*	?	12µM*	3%
Oc1c(Br)cc(Br)cc1C=Nc1ccc2c(c1)OCCO2	?	i	?	?	/	-10%	/	/	/	/
CCOc1ccc(/C=C/c2ccc3ccccc3n2)cc1OCC	-2%	/	/	/	/	-9%	/	/	/	/
Fc1cccc(Cc2c(-c3ccco3)nc3c4ccccc4ccn23)c1	10µM*	i	/	/	138%	11µM*	18µM*	?	16µM*	3%
COc1cccc(-c2noc(-c3cc(C(C)C)[nH]n3)n2)c1OC	-1%	/	/	/	/	-22%	/	/	/	/
CCCc1cc(-c2[nH]ncc2-c2ccc(C(=O)OCC)o2)c(O)cc1O	10µM*	?	?	-31%	-29%	20µM*	-14%	7%	?	1%
CC[C@]12c3[nH]c4cc(-c5ccco5)ccc4c3CCN1C(=O)[C@@H](CC(=O)NCc1cccc(C(F)(F)F)c1)C[C@@H]2C(=O)N1CCN(C(=O)c2ccco2)CC1	11µM*	?	/	/	?	-5%	4.1µM*	-27%	?	18%
CCc1cccc(NC(=O)CCc2nc3cccnc3n2-c2ccccc2)c1	2%	i	/	/	-18%	-8%	/	/	/	/
CCCCNC(=O)CSc1nc2ccc(N3CCOCC3)cc2c(=O)n1Cc1ccc(OC)cc1	1%	i	-2%	?	10%	1%	/	/	/	/
CC(C)C[C@@H](CN1CCC[C@@H]1CN1C(=S)NC[C@@H]1Cc1ccc(O)cc1)N1C[C@H](Cc2ccc(O)cc2)N(CC2CCCCCC2)C1=S	4.5µM*	?	/	/	?	-89%	18µM*	18µM*	8.2µM*	49%
OCc1ccc(O)c2ncccc12	13µM*	i	18µM*	13µM*	?	-18%	6.5µM*	?	?	15%
CCc1nnc2c(NCc3ccccc3OC)nc3ccccc3n12	0%	/	/	/	/	-4%	/	/	/	/
O=C(Nn1c(SCc2ccc(F)cc2)nc2ccsc2c1=O)c1ccccc1	11µM*	i	-8%	12%	8%	-2%	16µM*	?	?	53%
Cc1ccc2[nH]c3c(N4CCCCCC4)ncnc3c2c1	/	/	/	8%[0.365 µM]	/	/	/	/	/	/
Cc1ccc(C)c(NC(=O)CN2C(=O)C3(SCC(=O)N3c3ccc(C)c(C)c3)c3ccccc32)c1 (stereo not given)	-1%	i	/	/	5%	-3%	/	/	/	/
O=C(c1cc(-c2ccc(Cl)c(Cl)c2)on1)N1CCOCC1	-4%	i	0%	9%	31%	-7%	/	/	/	/
CCOC(=O)C1CCN(C(=O)c2c(C)oc3c2C(=O)c2ccccc2C3=O)CC1	4.5µM*	?	?	11µM*	?	2.8µM*	2.1µM*	5.2µM*	7.3µM*	5.8µM*
Cc1ncc2c(c1CNS(=O)(=O)N(C)C)CCN(C(=O)c1c(F)cccc1F)C2	/	i	/	/	/	/	/	/	/	/
CCc1ccccc1NC(=O)Cn1ccn(Cc2ccccc2)c(=O)c1=O	7%	i	/	/	5%	0%	/	/	/	/
CN1CCN(C(CNC(=O)c2cccc(F)c2)c2ccc3c(c2)OCO3)CC1 (stereo not given)	-4%	i	/	/	3%	-19%	/	/	/	/
O=C(NCCC1=CCCCC1)c1ccc2c(c1)sc1nc(-c3ccc(F)cc3)cn12	-22%	/	/	/	/	2%	/	/	/	/
c1ccc(Sc2ncnc3ccccc23)cc1	10µM*	i	?	36%	27%	-36%	10µM*	?	?	40%
O=C(c1ccc(Cl)c(Cl)c1)N1CCC(=O)N(C(COCc2ccc(Cl)cc2)Cc2ccccc2)CC1 (stereo not given)	10µM*	?	-12%	?	?	-28%	21µM*	?	?	18%
NC(=O)c1ccc(I)c([N+](=O)[O-])c1	/	/	/	/	-6%	/	/	/	/	/
O=C(c1ccc2c(c1)N(Cc1ccc(Cl)cc1)C(=O)c1ccccc1S2(=O)=O)N1CCc2ccccc21	-3%	i	/	/	-4%	-20%	/	/	/	/
